Source: PubChem BioAssay AID690 (Sanford-Burnham Center for Chemical Genomics, 2007)
The campaign covered roughly 96,000 compounds. About 80 (0.08%) were called active. No rule for the calls is given here. Only a sample is shown. Potency and affinity values are given separately.

Target: Alkaline phosphatase, placental type (Homo sapiens) (UniProt P05187)
Assay: inhibition of human placental alkaline phosphatase – biochemical, luminescence, HTS (AID 690)
Conditions: purified PLAP, luminescent substrate; at 20 µM; active compounds read high

Chain of Alkaline phosphatase, placental type (Homo sapiens) (P05187 whole entry, looked up): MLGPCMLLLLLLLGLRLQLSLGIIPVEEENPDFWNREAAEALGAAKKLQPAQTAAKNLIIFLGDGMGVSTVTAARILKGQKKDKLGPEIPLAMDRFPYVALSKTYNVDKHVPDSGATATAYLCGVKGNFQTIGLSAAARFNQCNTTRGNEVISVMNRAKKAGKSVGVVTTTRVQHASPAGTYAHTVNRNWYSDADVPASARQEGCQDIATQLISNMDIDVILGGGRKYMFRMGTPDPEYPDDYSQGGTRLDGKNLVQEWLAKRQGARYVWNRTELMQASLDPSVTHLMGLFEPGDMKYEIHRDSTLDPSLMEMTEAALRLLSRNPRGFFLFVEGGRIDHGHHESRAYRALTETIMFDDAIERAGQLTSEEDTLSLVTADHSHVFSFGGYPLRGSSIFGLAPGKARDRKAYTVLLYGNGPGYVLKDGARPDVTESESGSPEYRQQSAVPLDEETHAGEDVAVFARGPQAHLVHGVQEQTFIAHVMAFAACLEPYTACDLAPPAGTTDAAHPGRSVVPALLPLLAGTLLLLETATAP

inhibition, inactive:
Cc1ccc(C)c(NC(=S)NC(NC(=O)N(C)C)C(Cl)(Cl)Cl)c1 (configuration not stated) -58%
Cc1ccc(NC(=S)NC(NC(=O)Cc2cccc3ccccc23)C(Cl)(Cl)Cl)cc1 (configuration not stated) 36.5%
Cc1nc(N2CCN(S(=O)(=O)c3ccccc3)CC2)c2c3c(sc2n1)CC(C)CC3 (configuration not stated) -34.1%
O=C1c2ccc3c4c(ccc(c24)C(=O)N1Cc1cccnc1)C(=O)N(Cc1cccnc1)C3=O 4.9%
CC(O)CNc1nc2c(c(=O)n(C)c(=O)n2C)n1C/C=C/c1ccccc1 (configuration not stated) -20.9%
CCCN1/C(=C2/SC(=S)N(CC)C2=O)C=Cc2ccccc21 11.9%
CCN1C(=O)/C(=C2\C=Cc3ccccc3N2CC)SC1=S 23.5%
CCn1ncc(Br)c1C(=O)N(C)C12CC3CC(CC(C3)C1)C2 -9.1%
CN(CCNC(=O)c1cccc(N2CCCC2=O)c1)Cc1ccccc1 -40.3%
O=P(C1=C(N2CCOCC2)/C(=C\c2ccccc2)CC1)(N1CCOCC1)N1CCOCC1 -69.4%
O=C1Nc2ccccc2/C1=N\N=C\C1=C(N2CCOCC2)C(=C\c2ccccc2)/CC1 -12.2%
O=C(O)c1c(Cl)c(Cl)c(Cl)c(Cl)c1C(=O)N1CCCC1 -10.8%
CCOCC(O)CSCc1ccc(Cl)cc1 (configuration not stated) -5%
COc1ccc(CNC(=O)c2ccc(-c3ccccc3)cc2)cc1 6.9%
Fc1ccccc1CSc1nnnn1-c1ccc2c(c1)OCO2 13.8%
Fc1cccc(Cl)c1CSc1nnnn1-c1ccc2c(c1)OCO2 22.7%
CCOC(=O)CC(=O)CSc1nc2c(cc1C#N)CCC2 0%
CC(C)NS(=O)(=O)c1ccc(OCC(=O)NCc2ccccc2)cc1 -1.7%
O=C1C2CC=CCC2C(=O)N1c1n[nH]c(Cc2ccccc2)n1 (configuration not stated) 62.3%
O=C1C2C3C=CC(C3)C2C(=O)N1c1cccnc1 (configuration not stated) 15.9%
O=C1C2CC=CCC2C(=O)N1c1n[nH]c(CCc2ccccc2)n1 (configuration not stated) -20.2%
O=C1C2C3C=CC(C3)C2C(=O)N1c1cccc(N2C(=O)C3C4C=CC(C4)C3C2=O)n1 (configuration not stated) -1.8%
O=C1C2C3C=CC(C3)C2C(=O)N1c1n[nH]c(CCc2ccccc2)n1 (configuration not stated) 30%
O=C1C2C3C=CC(C3)C2C(=O)N1Cc1cccnc1 (configuration not stated) 0.6%
Cc1ccc(SCCNC(=O)C(CO)(CO)CO)cc1 11.9%
COc1ccc(CN(Cc2cc3ccc(C)cc3[nH]c2=O)Cc2nnnn2C2CCCC2)cc1 -54.8%
Cc1ccc(-c2cc(C(=O)N/N=C\c3cnn(C)c3C)c3ccccc3n2)cc1C -102%
C=CCn1c(SCC(=O)Nc2ccccc2OC)nnc1-c1ccco1 8%
O=C(C1CC1)N1CCN=C1SCc1cccc(C(F)(F)F)c1 3%
CCOCCCNC(=O)C1CCCN1S(=O)(=O)c1ccc(Cl)cc1 (configuration not stated) 8.4%
C#CC(CC)(CC)NC(=O)c1c(C)noc1C 4.5%
O=C(Cc1cccs1)NCc1ccc(F)cc1 -6%
CN1CCN(c2nc3c(c(=O)n(C)c(=O)n3C)n2CC(=O)C23CC4CC(CC(C4)C2)C3)CC1 -54.5%
CCN(CC)c1ccc(N2C(=O)/C(=C/c3cccs3)SC2=S)cc1 3.4%
O=C1/C(=C/c2cccs2)SC(=S)N1c1ccccc1 12.2%
CC(C)N(CCNS(=O)(=O)c1ccc(Cl)cc1)C(C)C 9.6%
O=C(Nc1ccccc1C(F)(F)F)c1ccc(CN2CCC(Cc3ccccc3)CC2)cc1 -22.3%
Cc1nn(-c2ccccc2)c(C)c1/C=N/NC(=O)c1cc(C(C)(C)C)[nH]n1 -32%
Cc1ccc(-c2cc(C(=O)N/N=C/c3c(C)nn(-c4ccccc4)c3C)[nH]n2)cc1 -2.5%
O=c1[nH]c(CSc2nnc(-c3ccncc3)n2Cc2ccco2)nc2ccccc12 -3.5%
N=c1oc2ccc3ccccc3c2cc1-c1nnc2n1CCCCC2 -35.4%
CC1CCC/C(=N/Nc2ccc([N+](=O)[O-])cc2[N+](=O)[O-])C1 (configuration not stated) 21.1%
O=[N+]([O-])c1ccc(C2CCCC/C2=N/OCc2ccc(F)cc2)c([N+](=O)[O-])c1 (configuration not stated) 25.8%
CCN(CC)CCCNC(=O)N[C@@H](Cc1ccccc1)C(=O)O -2.1%
CC(=O)c1c(C(C)=O)c(C)n(-c2ccc(O)cc2)c1C -4.3%
CCCCNC(=O)NC1(C(F)(F)F)Oc2ccccc2O1 -12%
O=C(NCc1cccnc1)NC1(C(F)(F)F)Oc2ccccc2O1 12.3%
CC(NC(=O)NCc1cccnc1)(C(F)(F)F)C(F)(F)F -6.1%
COCC(C)NC(=O)NC1(C(F)(F)F)Oc2ccc(Cl)cc2O1 (configuration not stated) 34.9%
Cc1nccn1S(=O)(=O)c1ccc(Br)cc1Br -1.1%
OC(CC1CC12c1ccccc1-c1ncccc12)(c1ccccc1)c1ccccc1 (configuration not stated) -45%
CCCCn1cc(C(=O)c2cc(Br)ccc2O)cc(C#N)c1=O -1.5%
CCCC1CCc2c(c3ccccc3[nH]c2=O)O1 (configuration not stated) -5%
CC1CCc2c(c3ccccc3[nH]c2=O)O1 (configuration not stated) 9%
Fc1ccc(CSc2nnc(-c3cnccn3)n2Cc2ccco2)cc1 7.7%
CCCCOC(=O)C(C)Nc1n[nH]c(=O)[nH]c1=O (configuration not stated) 3.9%
CCCCOC(=O)CNc1n[nH]c(=S)[nH]c1=O -1.8%
CCN1CCN(Cc2nc3c(c(=O)n(C)c(=O)n3C)n2Cc2cccc3ccccc23)CC1 -34.1%
Cc1ccccc1CN(c1ccc(C(=O)N2CCc3ccccc3C2)cc1)S(C)(=O)=O -40.7%
O=C(c1cccs1)c1coc2ccc(O)c(CN3CCOCC3)c12 -1%
Cc1ccc(OCn2c(=O)sc3ccccc32)cc1 -9%
O=c1sc2ccccc2n1CCOc1ccccc1 33.9%
